The supplement of paper PMC10849652
Of roughly 7,900 targets only a part is listed; those with a hit were picked by preference. About 0.6% of all pairs of compound and target were hits. Unmarked numbers belong to inactive results.

Assays:
Assay in all cases: log2 fold change, soluble protein after heating vs DMSO (PISA); higher = thermal stabilisation; K562 cells, 10 uM, 30 min; active = over 0.2 and 3.5 SD of the protein, either way, in both replicates (recomputed)
[1] = compound: C#Cc1cccc(Nc2ncnc3cc(OCCOC)c(OCCOC)cc23)c1 [erlotinib]
Method in brief: (§1)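 Values are thermal stability changes relative to control samples and are taken from duplicates. They are stated as log2 fold changes. Before quantification by TMTpro 16plex LC-MS/MS with equalised channel sums, K562 cells at 2×10^6 cells/mL were treated with 10 μM compound for 30 min, heated in aliquots for 3 min across 48°C-58°C, pooled, extracted in PBS with 0.5% NP-40 at 4°C, and centrifuged at 21,000xg for 90 min to give the soluble supernatant.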

[2] = compound: C/C(=N\NC(=O)C1=CC(=CC=C1)S(=O)(=O)N2CCOCC2)/C3=C(C=CC(=C3)Cl)O
Method in brief: as §1

[3] = compound: C1=CC(=C(C=C1Cl)C2=NC3=NC=CN=C3C(=N2)NC4=CC=NC=C4)F
Method in brief: as §1

[4] = compound: C1=CC(=CC=C1C2=NC3=C(N2)C=C(C=C3)C(=O)N)OC4=CC=C(C=C4)Cl
Method in brief: as §1

[5] = compound: C1=CC2=C(C=CC(=C2)/C=C\3/C(=O)NC(=NCC4=CC=CS4)S3)N=C1
Method in brief: as §1

[6] = compound: C1=CC2=NC=CN=C2C=C1/C=C/3\C(=O)NC(=O)S3
Method in brief: as §1

[7] = compound: C1=CC=C(C=C1)C2=NC(=C(N2)C3=CC=NC=C3)C4=CC(=C(C=C4)Cl)O
Method in brief: as §1

[8] = compound: C1=CC=C2C(=C1)C3=NNC4=CC=CC(=C43)C2=O
Method in brief: as §1

[9] = compound: C1CCN(C1)C(=O)NC2=CC=CC(=C2)NC3=NC=C(C(=N3)NCCC4=CN=CN4)Br
Method in brief: as §1

[10] = compound: C1CN(CCC1(CC2=CC=C(C=C2)Cl)N)C3=NC=NC4=C3C=CN4
Method in brief: as §1

Chain of UniProt O00220 (O00220 whole entry, looked up): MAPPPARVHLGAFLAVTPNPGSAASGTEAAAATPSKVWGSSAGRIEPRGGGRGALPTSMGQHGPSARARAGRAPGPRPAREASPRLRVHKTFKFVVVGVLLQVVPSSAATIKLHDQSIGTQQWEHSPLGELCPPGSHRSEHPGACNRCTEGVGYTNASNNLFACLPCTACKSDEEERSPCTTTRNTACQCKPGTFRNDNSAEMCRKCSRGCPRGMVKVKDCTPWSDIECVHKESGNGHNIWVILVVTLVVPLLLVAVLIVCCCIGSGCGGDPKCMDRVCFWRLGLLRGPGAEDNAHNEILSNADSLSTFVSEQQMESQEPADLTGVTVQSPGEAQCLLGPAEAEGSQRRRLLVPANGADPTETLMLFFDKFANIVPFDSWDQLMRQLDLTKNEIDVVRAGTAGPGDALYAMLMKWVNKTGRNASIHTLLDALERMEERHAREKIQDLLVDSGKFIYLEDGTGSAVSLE
Chain of UniProt P02585 (P02585 whole entry, looked up): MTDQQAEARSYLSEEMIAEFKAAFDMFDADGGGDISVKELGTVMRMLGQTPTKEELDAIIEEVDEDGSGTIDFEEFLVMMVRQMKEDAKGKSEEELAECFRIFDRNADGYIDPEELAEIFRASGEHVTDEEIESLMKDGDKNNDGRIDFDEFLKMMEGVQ
Chain of UniProt P22314 (P22314 whole entry, looked up): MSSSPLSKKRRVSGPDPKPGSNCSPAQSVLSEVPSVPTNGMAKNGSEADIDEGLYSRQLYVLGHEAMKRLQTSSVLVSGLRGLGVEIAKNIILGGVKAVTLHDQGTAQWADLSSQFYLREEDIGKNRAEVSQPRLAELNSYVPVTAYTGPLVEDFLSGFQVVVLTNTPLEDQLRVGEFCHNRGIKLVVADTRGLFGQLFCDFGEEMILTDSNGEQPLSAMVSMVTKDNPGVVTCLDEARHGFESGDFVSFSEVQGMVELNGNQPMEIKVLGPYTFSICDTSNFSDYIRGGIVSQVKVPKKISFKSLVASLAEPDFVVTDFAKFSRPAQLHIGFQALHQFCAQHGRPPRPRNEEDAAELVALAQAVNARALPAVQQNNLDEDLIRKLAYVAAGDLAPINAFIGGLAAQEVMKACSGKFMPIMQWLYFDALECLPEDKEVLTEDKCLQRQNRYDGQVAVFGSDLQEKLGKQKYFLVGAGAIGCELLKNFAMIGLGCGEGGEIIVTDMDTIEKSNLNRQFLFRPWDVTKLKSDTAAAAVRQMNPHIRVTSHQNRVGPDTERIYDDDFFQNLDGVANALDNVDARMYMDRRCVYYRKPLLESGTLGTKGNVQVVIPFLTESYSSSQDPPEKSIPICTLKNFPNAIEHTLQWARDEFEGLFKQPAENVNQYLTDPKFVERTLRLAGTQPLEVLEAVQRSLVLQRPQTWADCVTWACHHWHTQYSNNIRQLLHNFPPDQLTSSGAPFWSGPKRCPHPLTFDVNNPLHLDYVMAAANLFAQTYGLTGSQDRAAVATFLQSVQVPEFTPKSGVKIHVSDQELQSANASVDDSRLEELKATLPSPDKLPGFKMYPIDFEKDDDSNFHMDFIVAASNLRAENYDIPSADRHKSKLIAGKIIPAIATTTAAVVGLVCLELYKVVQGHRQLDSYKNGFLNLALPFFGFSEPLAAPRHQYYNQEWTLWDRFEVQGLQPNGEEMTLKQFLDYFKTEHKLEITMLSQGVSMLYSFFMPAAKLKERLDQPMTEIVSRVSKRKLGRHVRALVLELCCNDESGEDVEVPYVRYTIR
Chain of UniProt Q16763 (Q16763 whole entry, looked up): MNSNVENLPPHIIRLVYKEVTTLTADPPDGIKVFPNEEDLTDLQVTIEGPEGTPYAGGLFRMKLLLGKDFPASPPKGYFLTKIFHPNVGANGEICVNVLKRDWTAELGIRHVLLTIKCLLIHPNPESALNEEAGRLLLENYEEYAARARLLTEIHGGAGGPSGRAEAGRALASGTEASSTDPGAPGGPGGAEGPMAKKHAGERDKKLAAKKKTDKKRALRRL
Chain of UniProt A6NHL2 (A6NHL2 whole entry, looked up): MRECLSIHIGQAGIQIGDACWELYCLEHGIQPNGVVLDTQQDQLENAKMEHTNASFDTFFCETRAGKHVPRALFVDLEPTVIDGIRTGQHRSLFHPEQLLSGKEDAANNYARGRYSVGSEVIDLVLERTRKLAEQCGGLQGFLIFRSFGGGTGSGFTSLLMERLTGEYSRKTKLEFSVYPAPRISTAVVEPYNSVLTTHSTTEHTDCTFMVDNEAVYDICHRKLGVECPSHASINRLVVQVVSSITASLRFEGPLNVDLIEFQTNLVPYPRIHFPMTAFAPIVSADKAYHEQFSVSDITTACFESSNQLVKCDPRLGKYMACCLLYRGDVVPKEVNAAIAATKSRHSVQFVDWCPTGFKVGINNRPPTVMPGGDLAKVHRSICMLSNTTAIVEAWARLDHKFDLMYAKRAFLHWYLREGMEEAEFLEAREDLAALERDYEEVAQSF
Chain of UniProt Q9Y2L5 (Q9Y2L5 whole entry, looked up): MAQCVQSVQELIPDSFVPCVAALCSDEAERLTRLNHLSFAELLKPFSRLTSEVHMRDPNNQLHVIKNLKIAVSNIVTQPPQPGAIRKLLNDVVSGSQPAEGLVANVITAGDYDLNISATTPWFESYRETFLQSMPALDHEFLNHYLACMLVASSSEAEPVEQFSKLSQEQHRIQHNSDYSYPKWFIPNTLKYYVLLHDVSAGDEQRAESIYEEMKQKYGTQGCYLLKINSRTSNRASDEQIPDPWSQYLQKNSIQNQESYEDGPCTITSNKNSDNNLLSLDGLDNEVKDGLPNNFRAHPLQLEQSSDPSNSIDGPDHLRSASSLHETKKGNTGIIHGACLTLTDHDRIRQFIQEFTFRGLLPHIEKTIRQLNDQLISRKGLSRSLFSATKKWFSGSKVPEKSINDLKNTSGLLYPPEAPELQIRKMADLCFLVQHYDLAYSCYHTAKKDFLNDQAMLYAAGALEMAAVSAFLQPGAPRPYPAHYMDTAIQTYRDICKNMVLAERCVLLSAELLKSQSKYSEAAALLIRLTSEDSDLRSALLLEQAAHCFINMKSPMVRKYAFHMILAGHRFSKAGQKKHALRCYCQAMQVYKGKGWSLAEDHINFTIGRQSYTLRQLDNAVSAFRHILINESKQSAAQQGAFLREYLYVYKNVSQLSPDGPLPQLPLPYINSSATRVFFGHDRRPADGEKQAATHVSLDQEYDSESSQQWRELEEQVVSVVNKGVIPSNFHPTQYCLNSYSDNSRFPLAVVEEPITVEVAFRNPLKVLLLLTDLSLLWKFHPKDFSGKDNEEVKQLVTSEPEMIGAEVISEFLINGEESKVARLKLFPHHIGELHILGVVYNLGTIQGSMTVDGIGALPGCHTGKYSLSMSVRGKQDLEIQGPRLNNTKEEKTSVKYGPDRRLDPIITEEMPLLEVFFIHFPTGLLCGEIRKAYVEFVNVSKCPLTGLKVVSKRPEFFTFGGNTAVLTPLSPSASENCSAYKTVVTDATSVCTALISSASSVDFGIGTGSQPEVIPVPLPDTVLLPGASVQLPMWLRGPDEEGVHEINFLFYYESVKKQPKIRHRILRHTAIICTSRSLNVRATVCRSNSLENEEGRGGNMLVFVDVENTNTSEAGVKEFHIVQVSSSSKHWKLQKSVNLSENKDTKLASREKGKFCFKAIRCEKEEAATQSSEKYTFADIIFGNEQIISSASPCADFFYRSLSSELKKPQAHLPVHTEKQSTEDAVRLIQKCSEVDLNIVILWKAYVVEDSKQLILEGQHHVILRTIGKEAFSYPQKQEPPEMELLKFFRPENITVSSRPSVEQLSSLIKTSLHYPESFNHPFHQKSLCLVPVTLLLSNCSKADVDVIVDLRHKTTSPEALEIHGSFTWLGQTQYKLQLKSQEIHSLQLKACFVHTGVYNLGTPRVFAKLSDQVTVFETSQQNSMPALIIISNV
Chain of UniProt Q9BZI7 (Q9BZI7 whole entry, looked up): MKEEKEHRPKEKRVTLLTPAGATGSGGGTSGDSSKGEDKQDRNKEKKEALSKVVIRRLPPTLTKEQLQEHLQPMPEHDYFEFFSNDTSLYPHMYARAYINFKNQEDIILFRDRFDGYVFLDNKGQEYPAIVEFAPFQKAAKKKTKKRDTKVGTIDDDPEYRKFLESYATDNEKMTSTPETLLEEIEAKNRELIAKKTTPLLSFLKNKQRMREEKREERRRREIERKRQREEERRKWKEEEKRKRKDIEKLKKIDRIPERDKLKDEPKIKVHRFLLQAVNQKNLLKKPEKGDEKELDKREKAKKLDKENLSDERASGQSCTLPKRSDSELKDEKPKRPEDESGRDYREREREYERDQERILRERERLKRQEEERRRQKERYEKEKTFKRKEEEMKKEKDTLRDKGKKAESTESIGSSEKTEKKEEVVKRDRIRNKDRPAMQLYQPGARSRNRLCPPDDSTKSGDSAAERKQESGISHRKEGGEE
Chain of UniProt Q969T4 (Q969T4 whole entry, looked up): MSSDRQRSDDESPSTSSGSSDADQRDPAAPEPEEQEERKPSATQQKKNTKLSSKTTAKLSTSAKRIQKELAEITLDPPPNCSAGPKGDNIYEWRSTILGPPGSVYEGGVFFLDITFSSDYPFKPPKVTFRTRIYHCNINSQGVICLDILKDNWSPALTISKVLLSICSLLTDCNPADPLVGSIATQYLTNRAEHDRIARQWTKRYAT
Chain of UniProt Q7Z6J8 (Q7Z6J8 whole entry, looked up): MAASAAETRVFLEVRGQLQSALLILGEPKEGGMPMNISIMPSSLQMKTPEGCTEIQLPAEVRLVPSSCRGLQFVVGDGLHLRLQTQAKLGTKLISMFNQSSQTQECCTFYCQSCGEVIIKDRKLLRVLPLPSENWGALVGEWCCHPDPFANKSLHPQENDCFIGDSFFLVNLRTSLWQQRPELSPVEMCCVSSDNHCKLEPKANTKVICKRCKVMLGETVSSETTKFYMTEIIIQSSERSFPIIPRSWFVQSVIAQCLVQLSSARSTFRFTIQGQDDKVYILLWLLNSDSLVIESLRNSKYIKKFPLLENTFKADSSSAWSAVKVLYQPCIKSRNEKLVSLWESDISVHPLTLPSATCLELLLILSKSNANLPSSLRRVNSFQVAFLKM
Chain of UniProt Q9UDW1 (Q9UDW1 whole entry, looked up): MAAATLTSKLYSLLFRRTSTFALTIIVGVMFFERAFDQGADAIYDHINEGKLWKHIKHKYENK

| Target | log2 fold change [1] | log2 fold change [2] | log2 fold change [3] | log2 fold change [4] | log2 fold change [5] | log2 fold change [6] | log2 fold change [7] | log2 fold change [8] | log2 fold change [9] | log2 fold change [10] |
| --- | --- | --- | --- | --- | --- | --- | --- | --- | --- | --- |
| UBE2E3 (UniProt Q969T4) | 0.063 | 0.112 | 0.152 | -0.034 | 0.083 | 0.009 | 0.014 | 0.045 | -0.028 | -0.019 |
| TSFM (UniProt P43897) | 0.037 | -0.004 | 0.302 | -0.206 | 0.189 | 0.044 | 0.11 | -0.069 | -0.016 | 0.095 |
| UBE2J1 (UniProt Q9Y385) | 0.053 | 0.063 | -0.033 | 0.045 | 0.148 | 0.054 | 0.043 | 0.036 | -0.097 | 0.012 |
| WASHC2C, A0A096LPC5 | 0.095 | -0.224 | -0.016 | -0.006 | 0.204 | 0.113 | 0.111 | -0.071 | -0.069 | 0.08 |
| XRCC5 (UniProt P13010) | 0.103 | 0.178 | -0.012 | -0.038 | 0.079 | 0.037 | 0.11 | -0.039 | -0.059 | -0.139 |
| TOMM5 isoform 2 (UniProt Q8N4H5) | -0.115 | 0.063 | 0.378 (active) | 0.134 | 0 | 0.052 | -0.123 | -0.003 | -0.038 | -0.047 |
| TRAPPC8 (UniProt Q9Y2L5) | 0.024 | 0.118 | -0.012 | 0.027 | 0.094 | -0.007 | -0.068 | -0.018 | -0.011 | -0.036 |
| WARS2 (UniProt Q9UGM6) | 0.069 | -0.016 | 0.034 | -0.094 | 0.033 | 0.006 | -0.032 | 0.031 | 0.027 | -0.027 |
| TUBAL3 (UniProt A6NHL2) | 0.092 | 0.096 | 0.099 | 0.018 | 0.048 | 0.004 | 0.031 | -0.034 | -0.046 | 0.145 |
| TRMT61A (UniProt Q96FX7) | -0.03 | -0.062 | -0.354 (active) | 0.087 | -0.059 | -0.07 | -0.017 | -0.046 | 0.054 | 0.054 |
| U2AF2 (UniProt P26368) | 0.012 | 0.045 | -0.013 | 0.029 | -0.045 | -0.004 | 0.012 | -0.048 | -0.026 | -0.074 |
| UBE3D (UniProt Q7Z6J8) | -0.014 | -0.018 | 0.033 | 0.022 | 0.003 | -0.076 | 0.013 | -0.006 | -0.114 | 0.079 |
| UQCR10 (UniProt Q9UDW1) | -0.026 | 0.056 | 0.069 | -0.023 | 0.034 | 0.014 | 0.046 | -0.003 | 0.006 | 0 |
| TRAPPC6B (UniProt Q86SZ2) | 0.026 | 0.07 | 0.315 (active) | -0.016 | 0.011 | -0.006 | -0.016 | -0.014 | -0.048 | 0.018 |
| TNNC2 (UniProt P02585) | 0.035 | -0.007 | -0.004 | 0.018 | 0.047 | 0.026 | -0.058 | -0.026 | 0.101 | -0.449 |
| TNFAIP8 isoform 4 (UniProt O95379) | 0.019 | 0.071 | 0.087 | -0.028 | 0.039 | 0.017 | -0.015 | -0.07 | 0.003 | 0.023 |
| TTI1 (UniProt O43156) | -0.078 | 0.115 | -0.015 | -0.045 | 0.057 | 0.028 | 0.029 | 0.008 | 0.019 | 0.028 |
| WDR37 isoform 2 (UniProt Q9Y2I8) | 0.039 | 0.006 | -0.097 | 0.012 | -0.026 | -0.204 | 0.006 | -0.144 | 0.01 | -0.088 |
| TNPO3 (UniProt Q9Y5L0) | -0.01 | 0.132 | 0.068 | -0.009 | -0.014 | 0.029 | 0.023 | -0.007 | 0.004 | -0.03 |
| TRIP10 isoform 2 (UniProt Q15642) | -0.116 | -0.002 | 0.112 | 0.094 | -0.069 | 0.055 | 0.326 | 0.055 | -0.089 | 0.014 |
| UBE2S (UniProt Q16763) | 0.01 | 0.064 | -0.025 | -0.021 | 0.052 | 0.014 | -0.008 | 0.014 | -0.02 | 0.029 |
| UBA1 (UniProt P22314) | 0.1 | 0.166 | 0.074 | -0.024 | 0.114 | -0.004 | 0.065 | 0.023 | -0.034 | -0.175 |
| VPS33A (UniProt Q96AX1) | 0.025 | 0.035 | -0.054 | -0.01 | 0.057 | 0.013 | 0.005 | -0.023 | -0.051 | -0.083 |
| VDAC1 (UniProt C9JI87) | 0.277 | -0.05 | 0.095 | -0.01 | 0.13 | 0.124 | 0.091 | -0.04 | – | – |
| USP34 (UniProt Q70CQ2) | 0.065 | 0.074 | 0.026 | -0.02 | 0.145 | -0.013 | 0.027 | -0.043 | 0.015 | -0.086 |
| TYW1 (UniProt Q9NV66) | -0.045 | 0.012 | 0.055 | 0.057 | 0.003 | 0.009 | 0.042 | 0.057 | -0.041 | 0.022 |
| UPF3B (UniProt Q9BZI7) | -0.108 | -0.149 | -0.703 (active) | 0.088 | -0.053 | -0.072 | -0.019 | -0.016 | 0.117 | -0.097 |
| TNFRSF10A (UniProt O00220) | -0.01 | -0.05 | -0.023 | -0.014 | 0.049 | -0.012 | -0.026 | 0.018 | -0.039 | -0.049 |
| TTC33 (UniProt Q6PID6) | 0.065 | -0.035 | 0.019 | 0.001 | 0.176 | -0.107 | -0.045 | -0.038 | – | – |
| TOP2A isoform 4 (UniProt P11388) | 0.008 | -0.124 | -0.429 | 0.094 | -0.061 | 0.23 | 0.077 | 0.053 | 0.073 | -0.219 |
